Experimental data published in PubChem BioAssay AID2289 (National Center for Advancing Translational Sciences (NCATS), 2010).
The campaign covered roughly 340,000 compounds. About 3,300 (0.97%) were called active. Inconclusive results (about 9%) are left out. Calls follow the shape of the dose curve; as a rule, active = well fitted inhibition curve with a large enough effect; inconclusive = small, poorly fitted or top-dose-only effect, or effect the other way; inactive = flat fitted curve, though single readings scatter. Some of the results follow.

test: qHTS Assay for Modulators of miRNAs and/or Inhibitors of miR-21; settings: HeLa miR-21-FLuc reporter, luciferase luminescence, 48 h; actives lower the signal; also: nearly all actives have a fitted effect of over 55% in size
Method in brief: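 HeLa cells endogenously expressing miR-21, stably carrying CMV-driven firefly luciferase with a downstream miR-21 binding site, 2000 cells/well. Titrations up to approximately 40 uM, 48 hours; luciferase luminescence read.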
Potency is read from the fitted curve at half-maximal effect.

Potency, active:
Cc1cc(C)nc(SCc2csc(-c3ccccc3)n2)n1 1.65 µM
COc1ccc(S(=O)(=O)Nc2ccccc2OC)cc1NC(=O)c1cc2ccccc2oc1=O 6.56 µM
COc1ccccc1NS(=O)(=O)c1cccc(NC(=O)c2cc3ccccc3oc2=O)c1 4.65 µM
COc1ccc(Cl)cc1NC(=O)Cn1ccn(Cc2ccc(C)cc2)c(=O)c1=O 7.36 µM
O=C(NCCCN1CCOCC1)c1cc(-c2cccs2)on1 16.5 µM
O=C(NCCN1CCOCC1)c1cc(-c2cccs2)on1 14.7 µM
COCCNC(=O)c1cc(-c2cccs2)on1 13.1 µM
COCCNC(=O)c1cc(-c2cccc(Cl)c2)on1 4.14 µM
O=C(NCCc1ccccc1)c1nc(-c2cccs2)no1 11.7 µM
Cc1n[nH]c(=S)n1/N=C/c1ccccc1OCc1ccc(Cl)cc1 14.7 µM
COc1cc(/C=N/n2cnnc2)ccc1OCc1ccc(C)cc1 4.14 µM
COc1cc(/C=N/n2c(C)n[nH]c2=S)ccc1OCc1ccccc1 6.56 µM
COc1cc(/C=N/n2cnnc2)ccc1OCc1ccccc1 18.5 µM
Cc1n[nH]c(=S)n1/N=C/c1ccc(OCc2ccc(Cl)cc2Cl)cc1 16.5 µM
CCOC(=O)c1cccc(NC(=O)c2cc(CN3CCCC3)on2)c1 2.33 µM
Cc1cc(C)cc(NC(=O)c2cc(CN3CCCC3)on2)c1 11.7 µM
COc1ccc2c(Sc3ccccc3)c(C(=O)NCCc3ccc(Cl)cc3)[nH]c2c1 0.464 µM
O=C(NCCc1ccccc1)c1ccc(Cl)cc1[N+](=O)[O-] 8.26 µM
O=C(NCCc1ccccc1)c1cccc([N+](=O)[O-])c1 8.26 µM
N#Cc1ccc(C2N=C(c3ccccc3)NO2)cc1 (stereo not given) 0.585 µM
COc1ccc(C2N=C(c3ccccc3)NO2)cc1OC (stereo not given) 5.21 µM
COc1ccccc1-c1nc(COc2ccc(Cl)cc2Cl)no1 7.36 µM
Clc1ccc(OCc2noc(-c3ccsc3)n2)c(Cl)c1 4.14 µM
COc1ccccc1/C=C/C=N/n1c(-c2ccccn2)n[nH]c1=S 8.26 µM
CCOC(=O)c1c(C)oc2cc(Cl)c(O)c(CN(C)C)c12 14.7 µM
C/C(=N/NC(=O)c1ccc(Br)o1)c1ccc(C)o1 10.4 µM
O=C(N/N=C/c1ccc(Br)cc1)c1ccc(Br)o1 3.29 µM
COc1cccc(-c2noc(COc3ccccc3Cl)n2)c1 16.5 µM
Cc1ccc(OCc2nc(-c3ccccc3)no2)cc1 5.21 µM
COc1ccccc1OCc1nc(-c2cccc(C)c2)no1 6.56 µM
CSc1nc(O)c(/C=C2\C=Nc3ccccc32)[nH]1 16.5 µM
COc1cc(/C=C2\OC(=O)c3c(OC)cccc32)ccc1O 7.36 µM
COc1cccc2c1C(=O)O/C2=C/c1ccc2c(c1)OCO2 0.233 µM
COc1ccc(/C=C2\OC(=O)c3c(OC)cccc32)cc1OC 2.93 µM
COc1cccc(/C=N/NC(=O)c2cccc(N3CCCC3=O)c2)c1 5.85 µM
c1csc(-c2nc(N3CCCCC3)no2)c1 2.93 µM
CCOC(=O)c1sc(=NC(=O)c2cccs2)n(C)c1C 0.293 µM
CCOC(=O)c1sc(=NC(=O)c2ccc(Cl)s2)n(C)c1C 0.233 µM
Cc1ccc2c(c1)sc(=NC(=O)c1cccs1)n2C 0.0521 µM
CCOC(=O)c1sc(=NC(=O)c2ccccc2Br)n(C)c1C 1.04 µM
O=C(NC(N1CCOCC1)C(Cl)(Cl)Cl)c1ccco1 (stereo not given) 2.93 µM
O=C(CCc1ccc(S(=O)(=O)NC2CCCCC2)cc1)NCc1ccccn1 7.36 µM
Cc1cc(-n2c(SCc3ccccc3F)nc3[nH]ncc3c2=O)ccc1Cl 4.65 µM
O=c1c2c3c(sc2ncn1-n1cccc1)CCCCC3 11.7 µM
COc1ccc(OC)c2nc(-c3ccc4c(c3)OCO4)ccc12 0.736 µM
CC(=O)c1cc2c(C)c(C(=O)c3ccccc3)oc2cc1O 0.521 µM
Cc1c(C(=O)c2ccccc2)oc2ccc3ccccc3c12 2.93 µM
CCN(CC)S(=O)(=O)c1ccc(-c2cn3ccc(C)cc3n2)cc1 0.927 µM
Cc1cc(/C=C(\C#N)C(=O)Nc2ccccc2F)c(C)[nH]1 0.521 µM
O=C(NCCSc1ccccc1)c1ccccc1Cl 1.65 µM
Cc1ccccc1SCCNC(=O)c1ccccc1Br 16.5 µM
COC(=O)c1sc(NC(=O)COc2ccccc2)nc1C 7.36 µM
COC(=O)c1sc(NC(=O)CSc2nnnn2C)nc1C 6.56 µM
CCOC(=O)c1sc(Nc2ccccc2)nc1C 4.14 µM
CNc1nc(C)c(C(=O)OCc2ccccc2)s1 16.5 µM
CCOC(=O)c1sc(NC(=O)c2ccccc2OC)nc1C 0.261 µM
CCOC(=O)c1sc(Nc2ccccc2Cl)nc1C 4.65 µM
Cc1ccccc1C(=O)N/N=C/c1ccsc1C 2.33 µM
Cc1ccccc1/C=N/NC(=O)c1sccc1C 1.47 µM
c1ccc(-c2cc(-c3ccccc3)on2)cc1 1.04 µM
O=C(c1cc(-c2ccc(Cl)cc2)on1)N1CCCC1 0.521 µM
CCC1CCCCN1C(=O)c1cc(-c2ccc(Cl)c(Cl)c2)on1 (stereo not given) 7.36 µM
O=C(c1cc(-c2ccc(Cl)cc2)on1)N1CCCCCC1 1.47 µM
O=C(c1ccccc1-c1nc(-c2ccccc2)no1)N1CCCC1 18.5 µM
O=C(c1cc(-c2ccccc2)on1)N1CCCCCC1 3.29 µM
COc1ccccc1CCC(=O)Nc1ccc(C)cc1Cl 16.5 µM
Cc1ccc(Sc2ncccc2COC(=O)NC(C)C)cc1 16.5 µM
O=C1N=C(N2CCOCC2)S/C1=C\C=C/c1ccccc1 10.4 µM
Nc1ccc(-c2nc3ccccc3s2)cn1 1.47 µM
Nc1ccccc1-c1nc2ccccc2s1 5.85 µM
N#Cc1ccc(N2Cc3ccccc3C2=NC(=O)c2cccs2)cc1 8.26 µM
CCOC(=O)c1ccc(N2Cc3ccccc3C2=NC(=O)c2cccs2)cc1 3.29 µM
Cc1ccc2[nH]c3c(=S)nc[nH]c3c2c1 3.69 µM
Cc1cc(C(=O)N/N=C/c2cccc([N+](=O)[O-])c2)c(C)n1-c1ccccc1 6.56 µM
O=C(Nc1ccc(Cl)c(Cl)c1)c1ccccc1NC(=O)C1CC=CCC1C(=O)O (stereo not given) 6.56 µM
CC(C)c1ccc(NC(=O)c2ccccc2NC(=O)C2CC=CCC2C(=O)O)cc1 (stereo not given) 3.69 µM
CN(C)C=NC(=O)c1cc(C(=O)c2ccc(C(C)(C)C)cc2)c[nH]1 0.927 µM
Cn1c(CSc2ccccc2)c(C#N)c2ccccc21 14.7 µM
Cc1ccc(Nc2nc(/N=C/NO)n[nH]2)cc1C 1.85 µM
Cc1ccc(Nc2nc(/N=C/N(C)C)n[nH]2)cc1C 7.36 µM
COCn1c(-c2ccc(OC)cc2)nc2ccccc21 3.69 µM
COCn1c(COc2ccc3ccccc3c2)nc2ccccc21 2.07 µM
C=CCn1c(-c2ccc(N)cc2)nc2ccccc21 4.65 µM
O=C(c1cc(-c2ccccc2O)on1)N1CCCCCC1 2.07 µM
O=C(c1cc(-c2ccccc2O)on1)N1CCOCC1 13.1 µM
O=C(c1cc(-c2ccccc2O)on1)N1CCCCC1 0.826 µM
Cc1ccc2c(c1)NC(=O)CC(c1ccccc1)=N2 13.1 µM
CSc1ccc(/C=C/C(=O)c2c(O)cc(C)oc2=O)cc1 13.1 µM
Cc1ccc(NC(=O)CCCNC(=O)c2ccc(Cl)cc2)c(O)c1 16.5 µM
[O-]/[N+](=C\C=C\c1ccccc1)c1ccccc1 1.85 µM
CC(=O)Nc1ccc(C(=O)/C=C/c2ccc[nH]2)cc1 13.1 µM
COc1ccc(N2Cc3ccc(OC)c(OC)c3C2=O)cc1 2.07 µM
Cc1cccc(OCC(=O)Nc2ccccc2F)c1 6.56 µM
Cc1ccc(OCC(=O)Nc2ccccc2F)cc1C 4.14 µM
Cc1nc(NC(=O)CSc2nnc(-c3ccc4c(c3)OCO4)o2)c(Cl)cc1Cl 16.5 µM
O=C(CSCc1ccccc1Cl)Nc1ccc2c(c1)OCCO2 2.07 µM
Cc1ccc(NC(=O)CSc2nnc(-c3cccs3)o2)cc1S(=O)(=O)N(C)C 8.26 µM
O=C(CSc1nnc(-c2ccccc2Cl)o1)Nc1ccc2c(c1)OCCO2 6.56 µM
Cc1ccc(/C=C/C(=O)NCc2cccs2)c(C)c1 5.85 µM
COc1ccc(N(/N=C2\Sc3ccccc3C2=O)C(C)=O)cc1 0.261 µM
O=C(COC(=O)c1ccc[nH]c1=O)NCCc1ccc(Cl)cc1Cl 1.65 µM
COc1ccc(/C=C/c2nc(-c3ccccc3O)n[nH]2)cc1OC 4.65 µM
COc1ccc(/C=C/c2nc(-c3ccccc3O)n[nH]2)cc1 2.33 µM
COc1cc(C(F)(F)F)ccc1C(=O)NCCc1ccco1 7.36 µM
CCc1nc2ccc(C(=O)NCCc3ccco3)cc2nc1CC 14.7 µM
